# Source: PubChem BioAssay
# Calls of active or inactive are those of the source.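 The calls were made as follows, unless noted: active = inhibition above 20% together with a positive visual image hit; inconclusive = visual image hit but inhibition not above 20%; inactive = no visual image hit.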
# Legend:
# [1] = inhibitors of TNFa-induced NFkB p65 translocation, primary screen, imaging, HUVEC, MLSMR starter and 10KST1 sets (AID 438); conditions: HUVEC TNFa-induced p65 nuclear translocation; cell count: measured here: nuclei count (cytotoxicity indicator), at 2.08 µM; inhibition: at 2 µM, stronger effect = higher value, 0% TNFa-plus-vehicle, 100% no-TNFa wells;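 also: compound added about 3h40 before a 20 min TNFalpha stimulation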;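 as to inhibition: signal is the nuclear over cytoplasmic p65 intensity ratio per well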
# [2] = reduction of polyQ htt aggregates in cells – imaging, exon1htt(103Q)mCFP cells, high-content imaging, primary screen (AID 483;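 active = visual image review flags a hit and inhibition of aggregation exceeds 20%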;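 also: compound exposure lasted 3 days before fixation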;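 as to nuclei count: percent of the per-plate median nuclei count of sample wells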); conditions: exon1htt(103Q)mCFP cell line, aggregate imaging, at 2 µM; inhibition of aggregation: stronger effect = higher value; nuclei count: measured here: cell count, toxicity
# [3] = endothelial E-selectin expression blockers – imaging, HUVEC, immunofluorescence, MLSMR starter and 10KST1 sets, primary screen (AID 487;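 active = visually confirmed hit in the image check and inhibition above 20%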;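 as to inhibition: signal is fraction of cell area covered by stained E-selectin grains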;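 as to nuclei count: 100% = median nuclei count of all wells on the same plate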); conditions: HUVEC TNFalpha-induced E-selectin immunofluorescence imaging, at 2 µM; inhibition: stronger effect = higher value; nuclei count: measured here: cell number, toxicity
# [4] = target: Voltage-gated potassium channel subunit beta-2 (Rattus norvegicus) (UniProt P62483); experiment: inhibitors of rat Kvbeta2 reductase activity – biochemical, NADPH fluorescence, primary screen (AID 622;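 active = fluorescence slope higher than the sample average by over 3 SD, cut at about -0.22 in these data, passing the limit was not always enough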;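 also: slope of raw intensity against log time taken from 70 to 1610 s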); conditions: recombinant KvBeta, 4-cyanobenzaldehyde reduction, at 10 µM, stronger effect = higher value
# [5] = target: Voltage-gated potassium channel subunit beta-2 (Rattus norvegicus) (UniProt P62483); experiment: enhancers of rat Kvbeta2 NADPH turnover – biochemical, NADPH fluorescence, primary screen (AID 623;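 active = NADPH fluorescence slope more negative than the mean of all samples by about 3 SD, 99.7% confidence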;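 also: fluorescence intensity change per second fitted from 20 to 320 s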); conditions: Recombinant KvBeta, NADPH fluorescence decrease slope, 10 min; at 10 µM; stronger effect = lower value
# [6] = target: Alpha-2C adrenergic receptor (Homo sapiens) (UniProt P18825); experiment: compounds altering alpha2C-coupled GIRK flux – cell-based, HEK293 alpha2C/GIRK1/2, thallium flux, primary screen (AID 624;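 active = fluorescence slope after compound addition differing from the mean of all screened samples at 99.7% confidence, in either direction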;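 also: slope of fluorescence ratio to pre-addition baseline per second over 15 to 24 s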); conditions: thallium flux BTC fluorescence, at 10 µM, actives lie on both sides
# [7] = blockers of RIG-like receptor reporter activation – cell-based, Sendai virus stimulus, luciferase, 10K MLSCN set, TLR/RLR signaling modifier project, primary screen (AID 602276;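 active = inhibition at or above 50% at 10 µM; inactive = inhibition below 50%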;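 also: firefly luciferase from ISG56 promoter only with Renilla not read in this screen; 0% = Sendai virus plus DMSO and 100% = medium plus DMSO without virus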); conditions: HEK293 RL24 IRF3 luciferase reporter, at 10 µM, stronger effect = higher value
# [8] = TLR3 IRF3 reporter activation blockers – cell-based, poly I:C stimulus, luciferase, 10K MLSCN set, primary screen (AID 602277;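 active = inhibition of the reporter signal at or above 50%; inactive = inhibition below 50%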); conditions: HEK293-TLR3 RL24 IRF3 luciferase reporter, at 10 µM, stronger effect = higher value
# Sequence of Alpha-2C adrenergic receptor (Homo sapiens) (P18825 whole entry, looked up): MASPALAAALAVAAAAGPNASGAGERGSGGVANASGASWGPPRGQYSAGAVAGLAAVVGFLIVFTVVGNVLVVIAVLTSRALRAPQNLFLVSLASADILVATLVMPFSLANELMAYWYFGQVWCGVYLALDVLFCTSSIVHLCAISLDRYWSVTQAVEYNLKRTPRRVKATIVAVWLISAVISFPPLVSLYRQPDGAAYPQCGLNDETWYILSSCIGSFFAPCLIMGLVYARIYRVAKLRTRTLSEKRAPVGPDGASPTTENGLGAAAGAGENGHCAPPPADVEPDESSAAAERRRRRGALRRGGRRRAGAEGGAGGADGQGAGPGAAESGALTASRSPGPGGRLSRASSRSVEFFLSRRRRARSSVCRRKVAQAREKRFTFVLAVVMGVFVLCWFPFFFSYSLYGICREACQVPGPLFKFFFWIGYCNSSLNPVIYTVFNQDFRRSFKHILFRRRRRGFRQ
# Sequence of Voltage-gated potassium channel subunit beta-2 (Rattus norvegicus) (P62483 whole entry, looked up): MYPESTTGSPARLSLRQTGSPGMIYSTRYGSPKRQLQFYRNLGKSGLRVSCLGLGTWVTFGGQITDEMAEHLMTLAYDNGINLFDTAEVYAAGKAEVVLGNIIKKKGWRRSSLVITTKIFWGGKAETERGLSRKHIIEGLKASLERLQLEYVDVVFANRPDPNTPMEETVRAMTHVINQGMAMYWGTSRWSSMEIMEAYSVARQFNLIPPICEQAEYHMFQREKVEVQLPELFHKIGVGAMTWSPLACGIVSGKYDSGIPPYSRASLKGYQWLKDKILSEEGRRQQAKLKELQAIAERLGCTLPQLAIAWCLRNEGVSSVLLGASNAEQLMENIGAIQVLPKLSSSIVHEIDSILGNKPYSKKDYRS
SMILES,cell count [1],inhibition [1],inhibition of aggregation [2],nuclei count [2] [%],inhibition [3],nuclei count [3] [%],fluorescence slope [4],NADPH fluorescence slope [5],slope [6],inhibition [7],inhibition [8]
NC(=O)c1sc2nc3c(c(-c4ccco4)c2c1N)CCC3,365,5.8% (inactive),1.6% (inactive),87.8,-32.2% (inactive),121,-0.366 (inactive),-6.5e-05 (inactive),0.00352 (inactive),16.4% (inactive),-2.19% (inactive)
CN(C)c1ccc(NC(=O)c2ccncc2)c2ccccc12,315,2.7% (inactive),6.2% (inactive),94.4,-88.6% (inactive),105,-0.316 (inactive),-5.4e-05 (inactive),0.00482 (inactive),15.4% (inactive),12% (inactive)
CCOC(=O)CSC1=C(C#N)C(c2ccc(C)o2)CC(=O)N1 (stereo unspecified),557,14.4% (inactive),29.1% (inactive),3.4,-60% (inactive),95,-0.511 (inactive),-2e-05 (inactive),0.00803 (inactive),10.4% (inactive),87.6% (active)
CC(Sc1nnnn1C)C(=O)Nc1ccc(Oc2ccccc2)cc1 (stereo unspecified),354,0.5% (inactive),-25.9% (inactive),105,-72.3% (inactive),125,-0.505 (inactive),-2.8e-05 (inactive),0.00778 (inactive),-8.41% (inactive),-9.23% (inactive)
COCCn1c(C)cc(C(=O)COC(=O)c2n[nH]c3ccccc23)c1C,330,3.7% (inactive),2.3% (inactive),98.9,-26.9% (inactive),114,-0.5 (inactive),-4.3e-05 (inactive),0.00592 (inactive),71.8% (active),49.1% (inactive)
COCCn1c(SCC(=O)Nc2cccc(OC)c2)nnc1-c1ccccc1,690,2.1% (inactive),6.3% (inactive),96.7,-16% (inactive),117,-0.492 (inactive),-3.1e-05 (inactive),0.00579 (inactive),-0.479% (inactive),19.1% (inactive)
O=C1CC(c2ccccc2)CC(O)=C1C=NCCN1CCOCC1 (stereo unspecified),541,-2.9% (inactive),24.1% (inactive),94.3,37.7% (inactive),99.1,-0.441 (inactive),1.8e-05 (inactive),0.00626 (inactive),7.02% (inactive),31.4% (inactive)
Cn1c2ccccc2c2ncn(CCCN3CCOCC3)c(=O)c21,715,-0.6% (inactive),-15.1% (inactive),94,5.6% (inactive),113,-0.383 (inactive),2e-05 (inactive),0.00539 (inactive),5.16% (inactive),23.7% (inactive)
O=C(COC(=O)CCC(=O)c1cccs1)NCc1ccco1,469,-20.9% (inactive),1.1% (inactive),101,-16.1% (inactive),86.1,-0.332 (inactive),-5.5e-05 (inactive),0.00705 (inactive),18% (inactive),25.1% (inactive)
CCOC(=O)c1ccccc1NC(=O)c1ccc(NS(C)(=O)=O)cc1,485,-2.2% (inactive),10.4% (inactive),90.2,26.8% (inactive),86,-0.473 (inactive),-6e-06 (inactive),0.00606 (inactive),6.8% (inactive),11.4% (inactive)
N#Cc1cc2c(nc1SCC(=O)Nc1sc3c(c1C#N)CCC3)CCCCC2,606,5.3% (inactive),-0.2% (inactive),103,32.4% (inactive),104,-0.323 (inactive),-4.1e-05 (inactive),0.00575 (inactive),1.89% (inactive),-0.19% (inactive)
Cc1ccc(CSc2nc3c(c(=O)[nH]2)CCC3)cc1,423,11.5% (inactive),-3.3% (inactive),103,4.9% (inactive),103,-0.363 (inactive),-2.9e-05 (inactive),0.00659 (inactive),-0.266% (inactive),8.89% (inactive)
Cc1oc(-c2ccccc2F)nc1CS(=O)(=O)CC(=O)N1CCN(Cc2ccccc2)CC1,853,-4% (inactive),-23.9% (inactive),90.4,-96.8% (inactive),109,-0.498 (inactive),-4.4e-05 (inactive),0.00602 (inactive),6.04% (inactive),-4.63% (inactive)
Cc1nc2cc(-n3ccc(=O)cc3)ccc2n1-c1ccccc1,352,-2.1% (inactive),1.3% (inactive),98.4,-286% (inactive),113,-0.407 (inactive),-3.5e-05 (inactive),0.00591 (inactive),19.8% (inactive),99% (active)
CCOC(=O)c1ccc(NC(=O)c2ccc(NS(C)(=O)=O)cc2)cc1,473,-4.3% (inactive),8.8% (inactive),95.3,32.9% (inactive),95.1,-0.401 (inactive),4e-05 (inactive),0.00834 (inactive),6.57% (inactive),11.9% (inactive)
CCOC(=O)c1nnn(CC(=O)Nc2cccc(F)c2)c1C(=O)OCC,581,-7.9% (inactive),8.9% (inactive),124,-41.8% (inactive),112,-0.6 (inactive),-1.1e-05 (inactive),0.00821 (inactive),3.63% (inactive),12.6% (inactive)
CC12CCC(C(=O)N3CCCCC3)(CC1=O)C2(C)C (stereo unspecified),483,2% (inactive),-4.8% (inactive),99.5,-305% (inactive),126,-0.299 (inactive),8.8e-06 (inactive),0.00667 (inactive),10.9% (inactive),28.7% (inactive)
CCc1ccccc1N1CC23C=CC(O2)C(C(=O)O)C3C1=O (stereo unspecified),591,-3.4% (inactive),-8.2% (inactive),103,-23.4% (inactive),105,-0.515 (inactive),-2.2e-05 (inactive),0.00685 (inactive),12.3% (inactive),36.8% (inactive)
O=C(OCC(=O)N1CCc2ccccc21)C1=COCCO1,341,-3.1% (inactive),8.9% (inactive),86.5,-37% (inactive),113,-0.633 (inactive),-7.8e-06 (inactive),0.00715 (inactive),-12.3% (inactive),-46.6% (inactive)
COc1ccc(CCn2c(-c3ccco3)nc3nc4ccccc4nc32)cc1,806,-5.6% (inactive),-7.3% (inactive),101,-25.4% (inactive),115,-0.445 (inactive),-3.4e-05 (inactive),0.00679 (inactive),18.8% (inactive),-6.71% (inactive)
Cc1ccc(C2Nc3ccccc3-c3nc4ccccc4n32)o1 (stereo unspecified),741,6.8% (inactive),3.8% (inactive),88.4,-26.5% (inactive),80.6,-0.475 (inactive),-2.2e-05 (inactive),0.00364 (inactive),-46.2% (inactive),-110% (inactive)
CC(C)=CCCC(C)N(C=O)C(C)CCC=C(C)C (stereo unspecified),470,8.1% (inactive),4.3% (inactive),98.2,-144% (inactive),126,-0.598 (inactive),-1.6e-06 (inactive),0.00568 (inactive),10.3% (inactive),-8.14% (inactive)
COc1ccc(C(N)=O)cc1N,413,2.5% (inactive),-8.6% (inactive),98.3,-40.2% (inactive),118,-0.45 (inactive),2.7e-05 (inactive),0.00578 (inactive),-5.97% (inactive),8.78% (inactive)
Cc1nc2ccccn2c1/C(O)=C1\C(=O)C(=O)N(CCCN(C)C)C1c1ccc(F)cc1 (stereo unspecified),507,21.6% (inactive),-28.8% (inactive),92.5,-54.5% (inactive),122,-0.566 (inactive),1.9e-05 (inactive),0.00687 (inactive),6.26% (inactive),3.28% (inactive)
Cc1ccc(-n2c3c(cc(C(=O)NC4CCSC4=O)c2=O)C(=O)CC(C)(C)C3)cc1 (stereo unspecified),294,7.2% (inactive),7% (inactive),100,-48.3% (inactive),97.9,-0.458 (inactive),-8.6e-06 (inactive),0.00353 (inactive),-0.246% (inactive),38.6% (inactive)
C=CCn1c(SCC(=O)NCC2CCCO2)nc2scc(-c3ccco3)c2c1=O (stereo unspecified),557,-10.3% (inactive),-29.4% (inactive),98.5,28.1% (inactive),98.7,-0.459 (inactive),-0.000271 (active),0.00487 (inactive),11.9% (inactive),13.5% (inactive)
